Test results as given in the supplement of paper PMC10681739.

Columns and labels:
[1] = molecular target: T1, ETS1 (UniProt P14921); assay: ETS1 binding intensity (PBM fluorescence), ETS1 alone (arbitrary fluorescence units); higher = stronger binding; settings: ETS1 concentration 1 nM; RUNX1 concentration 0 nM
T1 sequence: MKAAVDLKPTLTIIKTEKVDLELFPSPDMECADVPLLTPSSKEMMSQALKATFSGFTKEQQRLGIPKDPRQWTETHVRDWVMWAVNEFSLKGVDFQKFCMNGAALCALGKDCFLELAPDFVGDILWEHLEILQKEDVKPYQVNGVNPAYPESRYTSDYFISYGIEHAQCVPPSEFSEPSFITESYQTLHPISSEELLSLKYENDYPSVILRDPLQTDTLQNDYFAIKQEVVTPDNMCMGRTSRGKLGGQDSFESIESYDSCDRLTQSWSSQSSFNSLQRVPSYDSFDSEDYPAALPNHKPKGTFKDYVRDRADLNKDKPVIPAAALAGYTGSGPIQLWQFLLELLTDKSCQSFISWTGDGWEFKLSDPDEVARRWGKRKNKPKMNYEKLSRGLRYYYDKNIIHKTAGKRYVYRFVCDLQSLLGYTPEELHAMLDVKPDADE

[2] = molecular target: RUNX1 (UniProt Q01196); assay: RUNX1 binding intensity (PBM fluorescence), RUNX1 alone (arbitrary fluorescence units); higher = stronger binding; settings: RUNX1 concentration 2 nM; ETS1 concentration 0 nM
Chain of RUNX1 (Q01196 whole entry): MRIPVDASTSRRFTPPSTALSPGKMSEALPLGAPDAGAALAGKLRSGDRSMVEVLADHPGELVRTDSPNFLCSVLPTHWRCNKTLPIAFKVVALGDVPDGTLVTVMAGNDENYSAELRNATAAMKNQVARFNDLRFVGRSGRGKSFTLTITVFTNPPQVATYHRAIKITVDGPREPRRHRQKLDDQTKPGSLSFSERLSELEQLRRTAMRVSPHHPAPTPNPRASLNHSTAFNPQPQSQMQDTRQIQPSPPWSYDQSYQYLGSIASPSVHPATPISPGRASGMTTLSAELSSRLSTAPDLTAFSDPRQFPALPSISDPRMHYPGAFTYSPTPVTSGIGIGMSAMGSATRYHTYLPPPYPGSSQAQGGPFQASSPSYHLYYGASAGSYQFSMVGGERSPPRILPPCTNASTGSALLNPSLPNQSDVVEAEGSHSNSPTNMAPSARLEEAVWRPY
Procedure: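 Cooperative gcPBM on 36-bp genomic probes with neighbouring ETS1 and RUNX1 sites. Recombinant human RUNX1 (2 nM) was incubated alone or with ETS1 (25 nM) and detected with anti-RUNX1 antibody plus Alexa488 secondary. Values are medians over 4 replicate spots; the RUNX1+ETS1 data were normalised to the RUNX1-only data. The probes sit in constant array flanks that are not printed.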

[3] = molecular target: T1, ETS1; assay: ETS1 binding intensity (PBM fluorescence) in presence of RUNX1, normalised to ETS1-only experiment (arbitrary fluorescence units); higher = stronger binding; settings: ETS1 concentration 1 nM; RUNX1 concentration 25 nM
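For RUNX1 binding intensity (PBM fluorescence), RUNX1 alone in this document: Full-length recombinant human RUNX1 bound to double-stranded 36-bp genomic probes on a high-density microarray, scored as Alexa488 fluorescence per spot via anti-RUNX1 antibody, median of four replicate spots.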

Sequence | ETS1 binding intensity [1] | RUNX1 binding intensity [2] | ETS1 binding intensity [3]
GGGCCCTTCCTGTGGCGCCTGCCGAGCTGTGGTTGG | 388 | 716 | 496
AGCTGCAGTTGGGCAGGAAACCACAATGTCGAAGAC | 2490 | 1320 | 5770
AGCTTCCTGTTTGGCCTTGCTGATGTCACCGCATTA | 729 | 932 | 1090
CAATGGATGGCCACATCCTCACCACAAACTGAGTCA | 368 | 939 | 647
GCAAACAGCACATCCGGTGTGGTCGACGGGTCCTCC | 5820 | 728 | 6160
GTACTGAGTCACAGGAAACCACAAGGGAAGGGTCCC | 2510 | 1570 | 4720
GAGCACAGGAAAAGCTGGTGCCAACCACAAGTGCTT | 368 | 815 | 1130
ACCTTCTGTTCCCTTCCTCAGACCGCAGGCGAGATG | 367 | 1620 | 835
TATTCATGACATCCTGTCGGGCTTGTGGGCTGCGTA | 1020 | 704 | 1590
CCTACACTTCCCAGAGAACCTAGCGGTTACGCCAAC | 401 | 1340 | 505
GGGCTCGGGGAGGAAGCGGTGGTTTCTCTTTGAAGC | 696 | 729 | 907
CAGAGAGCGGACTTCCGCGACGCGGGTAAGCCGGGC | 498 | 670 | 368
CGAACGCCGGACGTTCTGGGCACGTGACCGCCACCC | 643 | 863 | 1100
GGCGGCTTCCGGGATCTGCCTGGCGGTTGCTTTGTC | 568 | 729 | 525
CTTAGCGGAAGAGGCGTGACCCAGGCGTACCGCAGG | 497 | 804 | 1320
TCATTTCCTCTGGTGTTATTGTGTTGTGGTTTTAAG | 417 | 1580 | 1560
AGATGGTGTGGCCGGATGGGGACCACATTGAAGAGA | 1090 |  | 1240
AGTCAGCAGAGAGGAAGTGGTTAGTCCTGCCTTGAA | 2240 | 742 | 4900
TCTTCTTCCTCCCCCACCCCAAAAGCCACAGGTGAC | 492 | 1290 | 441
GCAGAAGAGGAAATGGTTTGCCTGTGCGGTGGGGGA | 1370 | 821 | 3280
TCTGGAGAAGCAGGATGTGGTTTGCAAGAGGCTTGC | 4750 | 774 | 16700
AATTCCCAGGAAGCACTCGGCAGCCACAAACTGATG | 539 |  | 483

Sequence | ETS1 binding intensity [1] | RUNX1 binding intensity [2] | ETS1 binding intensity [3]
GTTTTCAAGGCAGGAAGTGGCTGTGGTGGCACGGAG | 13700 | 789 | 21300
GAGCAGTGGTGGGAAATGTGGGGTTGGGGGTAAAGG | 493 | 874 | 390
CCGCTTCCGGGACGCGAATCGCTCTGCGGCTGCGTC | 556 | 832 | 722
GAAATCACATCCTTTTGCAAAACCACAGGTGTTTTG | 409 | 1320 | 1500
GCGGAGCGAGCGGCCGGATGCGGTCACCATAGAGAC | 4210 | 917 | 25200
AAAGAACTTCCTGAGGTGCTTGAGGTTAGGCTATGG | 487 | 727 | 498
CATAGGAAGTGCTCAGCTCTCCTCCACCGCAAGTTT | 452 | 806 | 2190
TCTAACGCTGAAGGAGGATGTGGTTTCCTATTGGAC | 1770 | 880 | 11500
GCCCGGAAGCGCGACGCTGGAGCTGCGGGGTTACCA | 773 | 662 | 887
GGCCTTCTGCCTACATCCTGCGGCGCCCGCGACCCG | 679 |  | 593
CTTCTGGCGGAAGCGGCACAAGCCGCAGTACAGCGC | 1070 | 738 | 2370
TGTCGGGCGGATGTGTACCGGCGGTAATATAGTAAG | 2300 | 753 | 2270
AAGTGGAGAGCGGAAGTGAGCTGTGGGTGACTGCAG | 6780 | 759 | 8400
GGGGCAGGAAGTGGAGGTTTGAAGTGGTTTAGAGTA | 1740 | 799 | 2310
AACAACTGACCGGACAGAACACAGCCACAAAACACG | 606 | 936 | 544
GCTGAGGCCGGAAGAGGGTGGGGCCGCGGTGGCTAG | 2170 | 756 | 3070
CTCACAGCAGCCCCAGGAAACCACCTCTTCCTTCAG | 847 | 997 | 876
GTTGGGCTTTGAGGATGTGGGTTCTAGAAGTTTACA | 928 | 890 | 2120
GAAACCTCACTCTGAGGATGTGGGTTCTGCCTTCTT | 522 |  | 1710
GGCGGCCTCAACTTCCGCGGTGGGACTCCGGAGCAG | 503 |  | 445
CGAAGGAGGAAGCTGCACAGGGTGTCTGTGGCTGGC | 443 |  | 428
